Screens from PubChem.
Pf growth 48h – P. falciparum growth inhibition at 48 hours (one generation) | P. falciparum luciferase growth in erythrocytes, 48 h | Potency, µM (titrated, usually from 28.7 µM), for inactives: at the highest dose activity change, negative = inhibition, actives largely listed as inhibitors | actives 5.9% (n = 310,000); note: potency is the fitted concentration of half-maximal effect; % is set by controls: 0 for no effect and ±100 for the full control effect
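Luminescence readout; reporter = integrated firefly luciferase in P. falciparum. RBC culture at 2% hematocrit, 0.1% parasitemia final, 37 C/5% CO2; decreased signal taken as growth inhibition.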
Cycloheximide cs – counter-screen hit for Shiga toxin inhibitors, cycloheximide; max response, %; cell reporter, cycloheximide protein synthesis inhibition counterscreen; actives 12% (n = 300,000); in the data active = max response mostly above about 13%, no sharp cut-off; inactive = mostly below about 14%; note: read at 38.3 µM for the half of the compounds with a filed dose; 0% is about no effect
SARS PLP yeast – blocks SARS-CoV papain-like protease in a yeast assay. AID 485353. Potency, µM (series often up to 32.9 µM), for the others: top-dose activity, positive = growth rescue, most hits filed as activators. S. cerevisiae expressing SARS-CoV PLpro, growth rescue. actives 0.19% (n = 330,000); calls by dose curve; note: potency is the fitted concentration of half-maximal effect; 0% is about no effect; nearly all actives have a fitted effect of over 55% in size
Pf growth 96h – inhibits malaria parasite growth, 96 h; actives 6.9% (n = 320,000); P. falciparum luciferase reporter growth, 96 h; Potency, µM (titrated, usually from 28.7 µM), without a hit: at the highest dose activity change, negative = inhibition, usual class: inhibitors; note: potency is the fitted concentration of half-maximal effect; % is set by controls: 0 for no effect and ±100 for the full control effect
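Delayed-death screen, second-generation endpoint: infected erythrocytes, 2% hematocrit, 0.05% parasitemia final; 96 hours at 37 C, 5% CO2; luciferase detection reagent; luminescence decrease equals reduced growth.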
AMA1 RON2 block – disrupts binding of P. falciparum AMA1 to RON2; AlphaScreen AMA1-biotinylated RON2 peptide binding; Potency, µM (doses to about 58.2 µM), for inactives: at the top dose activity change, negative = inhibition, usual class: inhibitors; actives 0.2% (n = 360,000);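 note: potency is the fitted concentration of half-maximal effect; 0% = vehicle wells and -100% = peptide control; nearly all actives have a fitted effect of over 45% in size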
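AMA1 (3D7) with his tag at 25 nM final met compounds first, then biotinylated RON2 peptide at 25 nM; detection used donor plus acceptor beads, 10 µg/mL apiece, read by AlphaScreen after 30 min at room temperature.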
Shiga inhibitor – blocks Shiga toxin action in Vero cells; Vero cells, Shiga toxin protein synthesis inhibition reporter; inhibition, % at 38.7 µM; actives 9.2% (n = 290,000); in the data active = inhibition mostly above about 28%, no sharp cut-off; inactive = mostly below about 43%; note: 0% is about no effect
An asterisk follows results filed as active; i = inactive; ? = inconclusive; nt = not tested or not shown; [ ] = another dose, or the depositor's remark. Compounds with a hit are over-represented: about 19% of the library has one in this group of screens. Unless noted, calls come from the whole dose curve; as a rule, active = well fitted curve in the direction sought with a large enough effect; inconclusive = small, poorly fitted or top-dose-only effect, or another doubt; inactive = no such curve, though single readings can be large; an effect the other way counts as inactive or inconclusive.

SMILES	Pf growth 48h	Cycloheximide cs	SARS PLP yeast	Pf growth 96h	AMA1 RON2 block	Shiga inhibitor
Cc1c2c(n3c(nc4ccccc43)c1C#N)N(CCN(C)C)CC2	2.1µM*	1	0%	74%	-4%	-25
CCOc1ccc(-c2ncncc2-c2ccc(OC)c(OC)c2)c(O)c1	?	1	2%	?	-5%	-4
N/C(Cc1ccc(Cl)cc1Cl)=N\OC(=O)c1ccccc1	?	19*	-36%	32%	4%	32*
O=C1c2ccsc2SCCN1Cc1c(Cl)cccc1Cl	nt	-1	-30%	6.6µM*	-10%	19
C/C(=N/NC(=O)CNC(=O)CCc1ccccc1)c1ccc(Cl)cc1	63%	7.1*	1%	74%	-26%	20
CCCCCCSc1ccc([C@H]2N[C@@](CC(C)C)(C(=O)OC)[C@H]3C(=O)N(CC)C(=O)[C@@H]23)cc1	?	nt	3%	?	10%	nt
Cc1cc(C(=O)N/N=C/c2ccc(N(C)C)cc2)c2ccccc2n1	7%	6	2%	-14%	-8%	23
c1ccc(-c2nnc(CN3CCN(c4ccccc4)CC3)o2)cc1	-4%	16	-6%	-25%	-9%	-2
Cc1ccc2oc(Nc3nc(C)cc(C)n3)nc2c1	50%	11*	-1%	44%	12%	31
O=C(O)CCCCCNC(=O)c1cccc(Br)c1	1%	-2	-5%	17%	-4%	-1
COc1ccc(C2/C(=C(\O)c3ccc4c(c3)CC(C)O4)C(=O)C(=O)N2Cc2cccnc2)c(OC)c1 (stereo not given)	-26%	7	0%	?	15%	-6
Cc1ccc(COc2ccc(C)nc2[N+](=O)[O-])cc1	476%	50*	1%	226%	-7%	83*
COc1cc(/C=N\Nc2nc(-c3ccc(C)cc3)c(NC(C)=O)s2)ccc1O	10µM*	19*	0%	5.9µM*	21%	51
O=C1CC(N2CCC(O)(c3ccc(Cl)cc3)CC2)C(=O)N1Cc1ccc(N2CCCC2=O)cc1 (stereo not given)	9.3µM*	8	0%	nt	-13%	-12
Cc1cccc(-c2noc(CCCC(=O)NC3CCCCC3)n2)c1	-2%	-5	2%	12%	4%	-11
COc1cc(-c2coc3c(C(=O)NCc4ccc(OC)c(OC)c4)cccc23)ccc1O	nt	nt	nt	nt	-15%	nt
N#Cc1ccc(NC(=O)Cn2c3[n+](c4ccc(C(F)(F)F)cc42)CCCCC3)cc1	12µM*	0	-1%	4.7µM*	-6%	-4
O=C(/C=C/c1ccco1)NC(=S)Nc1cc(-c2nc3ccccc3s2)ccc1Cl	40%	58*	-1%	-13%	6%	94*
O=C(CSc1nccc(=O)[nH]1)Nc1ccc(S(=O)(=O)N2CCOCC2)cc1	41%	-3	9%	2%	3%	-2
COc1cccc(N2CC(O)=C(c3nc4ccccc4s3)C2=N)c1	5%	33*	1%	0%	76%	54*
CSc1ccccc1C(=O)N(C)C(c1ccccc1)c1ccccc1	?	-1	-8%	10µM*	7%	4
Cc1ccc(CC(=O)NCc2ccc(Cl)cc2)cc1	18%	10	0%	-19%	2%	2
CCN(CC(=O)Nc1ccc(NC(C)=O)cc1)C(=O)c1oc2c(ccc3ccccc32)c1C	?	nt	4%	12µM*	3%	nt
CC(O/N=C(\N)c1ccccc1)C(=O)Nc1cccc(C(F)(F)F)c1 (stereo not given)	nt	nt	-3%	nt	-2%	nt
CCC(=NCCCN(CC)CC)c1c(O)n(C2CCCCC2)c(=O)[nH]c1=O	-30%	-1	3%	-8%	2%	-5
SMILES	Pf growth 48h	Cycloheximide cs	SARS PLP yeast	Pf growth 96h	AMA1 RON2 block	Shiga inhibitor
COc1cc(/C=N/n2cnnc2-n2nc(C)cc2C)cc([N+](=O)[O-])c1O	9%	-1	0%	0%	-4%	-2
COc1ccc(/C=N/Nc2ncnc3c2[nH]c2ccccc23)c(OC)c1OC	-7%	2	2%	0%	0%	12
CCOC(=O)c1c(NC(=S)NCc2ccccc2)sc2c1CCN(C(=O)OCC)C2	12µM*	-2	0%	5.9µM*	48%	-3
COc1ccc(C2=NOC(C(=O)NCc3cccs3)C2)cc1 (stereo not given)	nt	18*	5%	nt	-5%	32
Cc1ccc(S(=O)(=O)N2CCC(=O)N(C(COCc3cccc(C(F)(F)F)c3)C(C)C)CC2)cc1 (stereo not given)	?	-3	-9%	10µM*	-2%	9
C/C(=N/NC(=O)c1ccc2c(c1)OCCO2)c1ccc([N+](=O)[O-])cc1	32%	15*	1%	43%	-11%	21*
CCN1C(=O)[C@H]2[C@@H](c3ccc(-c4ccc(OC)cc4)cc3)N[C@@](CC(C)C)(C(=O)OC)[C@H]2C1=O	12µM*	nt	6%	12µM*	0%	nt
COc1cc2c(=O)n(CC3CCCO3)c(=O)n(CC(=O)Nc3ccccc3)c2cc1OC (stereo not given)	-10%	5	8%	?	-10%	3
CCOCc1cnc(C)nc1NCC(=O)c1c(C)[nH]c2ccc(OC)cc12	nt	-3	-2%	0.41µM*	6%	8
CCCC(C(=O)Nc1cccc(S(=O)(=O)N2CCCC2)c1)c1ccccc1 (stereo not given)	?	nt	nt	10µM*	-4%	nt
O=C(NCCC(=O)N1CCCC1)c1ccccc1Cl	24%	18*	-2%	32%	-2%	19
Clc1ccc(OCc2noc(-c3ccsc3)n2)c(Cl)c1	92%	50*	-1%	i	5%	130*
Cc1nc2cc(NC(=O)NCCC3=CCCCC3)ccc2o1	87%	19*	-5%	-14%	-44%	57*
CCn1c(=O)c2cc(S(=O)(=O)NC3CCCCC3)ccc2n(CC)c1=O	?	-3	0%	206%	13%	-8
O=C(COc1ccc(Br)cc1)Nc1ccccc1N1CCCC1	-29%[5.75 µM]	-5	0%	?	-16%	3
CCOC(=O)c1c(C)oc2c1c1c(c3ccccc32)OCN(CCCC(=O)O)C1	87%	62*	-2%	20%	-3%	89*
O=C(CCNS(=O)(=O)c1c(Cl)cccc1Cl)OCC(=O)c1ccccc1	2%	11	21%	-20%	-19%	-43
CCCn1nc(C(=O)N(C)CC(=O)Nc2ccc(OCC)c(OCC)c2)c2ccccc2c1=O	-25%	nt	-6%	-11%	-11%	nt
